A structure can be active in one record and inactive in another. Calls of active or inactive are those of the source. How the source made its calls: active means hit-call score of the fitted dose curve at least 0.9, where 1 is the maximum; inactive means score below 0.9.
Tests used:
[1] = read-out: Interleukin-1 alpha (IL1a), IL1A (gene 3552); assay: BSK_KF3CT_IL1a: BioMAP Diversity Plus: KF3CT Assay for Interleukin-1 alpha (IL1a) Biomarker Activity (AID 2283070); conditions: primary human keratinocytes with fibroblasts; actives raise or lower the signal
Summary of the method: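 Primary human keratinocyte plus foreskin fibroblast co-culture, dosed and measured at 24 h in 96-well plates. IL-1a level quantified by ELISA; bidirectional fit relative to DMSO.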

[2] = read-out: TIMP metallopeptidase inhibitor 2 (TIMP2), TIMP2 (gene 7077); assay: BSK_KF3CT_TIMP2: BioMAP Diversity Plus: KF3CT Assay for TIMP metallopeptidase inhibitor 2 (TIMP2) Biomarker Activity (AID 2283071); conditions: primary human keratinocytes with fibroblasts; actives raise or lower the signal
Summary of the method: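 Co-culture of human primary keratinocytes and foreskin fibroblasts, measured 24 h after chemical dosing. TIMP-2 quantified by ELISA and fitted in both directions relative to DMSO. Cytotoxicity checked in parallel cultures by SRB total-protein staining.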

[3] = read-out: Transforming growth factor beta 1 (TGFb1), TGFB1 (gene 7040); assay: BSK_KF3CT_TGFb1: BioMAP Diversity Plus: KF3CT Assay for Transforming growth factor beta 1 (TGFb1) Biomarker Activity (AID 2283072); conditions: primary human keratinocytes with fibroblasts; actives raise or lower the signal
Summary of the method: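 Human keratinocyte/foreskin fibroblast co-culture; TGF-b1 measured by ELISA 24 h after dosing, fitted bidirectionally versus DMSO. Cytotoxicity checked in parallel cultures by total protein (SRB staining, 560 nm).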

[4] = read-out: C-C motif chemokine 2 (Homo sapiens) (UniProt P13500); assay: BSK_KF3CT_MCP1: BioMAP Diversity Plus: KF3CT Assay for Monocyte Chemoattractant Protein 1 (MCP1/CCL2) Biomarker Activity (AID 2283073); conditions: primary human keratinocytes with fibroblasts; actives raise or lower the signal
Summary of the method: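 Biomarker MCP-1 is measured by ELISA in primary human keratinocytes co-cultured with foreskin fibroblasts, 24 h after chemical treatment; DMSO serves as the negative control and activity baseline.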

[5] = read-out: Matrix Metallopeptidase 9 (MMP9), MMP9 (gene 4318); assay: BSK_KF3CT_MMP9: BioMAP Diversity Plus: KF3CT Assay for Matrix Metallopeptidase 9 (MMP9) Biomarker Activity (AID 2283074); conditions: primary human keratinocytes with fibroblasts; actives raise or lower the signal;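 on AC50: MMP9 protein level quantified by ELISA in the co-culture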
Summary of the method: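 Human keratinocyte and foreskin fibroblast co-culture exposed to chemicals for 24 h; MMP9 biomarker measured by ELISA, bidirectional fitting relative to DMSO; cytotoxicity tracked by SRB total protein staining in parallel cultures.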

[6] = read-out: urokinase plasminogen activator (uPA), PLAU (gene 5328); assay: BSK_KF3CT_uPA: BioMAP Diversity Plus: KF3CT Assay for urokinase plasminogen activator (uPA) Biomarker Activity (AID 2283075); conditions: primary human keratinocytes with fibroblasts; actives raise or lower the signal
Summary of the method: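 Primary human keratinocyte/foreskin fibroblast co-culture exposed to chemical; uPA measured by ELISA at 24 h. Bidirectional fit versus DMSO, with parallel SRB total-protein staining for cytotoxicity.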

CD40, CD40 (gene 958) [7] = assay: BSK_LPS_CD40: BioMAP Diversity Plus: LPS Assay for CD40 Biomarker Activity (AID 2283076); conditions: primary human HUVEC with PBMC; actives raise or lower the signal
Summary of the method: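 Using a multiplexed primary human co-culture (umbilical vein endothelium plus PBMC), CD40 was read by ELISA 24 h after dosing, with cytotoxicity tracked by sulforhodamine B staining of parallel cultures and activity fitted bidirectionally versus DMSO.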

[8] = read-out: E-selectin (Homo sapiens) (UniProt P16581); assay: BSK_LPS_Eselectin: BioMAP Diversity Plus: LPS Assay for Eselectin Biomarker Activity (AID 2283077); conditions: primary human HUVEC with PBMC; actives raise or lower the signal
Summary of the method: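 Dose chemical onto LPS-driven HUVEC/PBMC co-culture; after 24 h, run ELISA for E-selectin; fit up- and down-going responses relative to DMSO control.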

[9] = read-out: Interleukin-8 (IL8), CXCL8 (gene 3576); assay: BSK_LPS_IL8: BioMAP Diversity Plus: LPS Assay for Interleukin-8 (IL8) Biomarker Activity (AID 2283078); conditions: primary human HUVEC with PBMC; actives raise or lower the signal
Summary of the method: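 In this LPS system, chemical-treated human umbilical vein endothelium/PBMC co-cultures were harvested at 24 h for IL-8 ELISA.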

[10] = BSK_LPS_SRB: Viability Assessment in the BioMAP Diversity Plus: LPS Assay (AID 2283079); conditions: primary human HUVEC with PBMC;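 further: total protein by sulforhodamine B absorbance as a cytotoxicity measure; measured one day after compound addition; fitted in both directions against DMSO so loss or gain of signal counts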
Summary of the method: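 Cytotoxicity endpoint in human endothelial–PBMC co-culture: 24 h exposure, then SRB (0.1%) staining, 560 nm read.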

[11] = read-out: Interleukin-1 alpha (IL1a), IL1A (gene 3552); assay: BSK_LPS_IL1a: BioMAP Diversity Plus: LPS Assay for Interleukin-1 alpha (IL1a) Biomarker Activity (AID 2283080); conditions: primary human HUVEC with PBMC; actives raise or lower the signal
Summary of the method: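 Primary human HUVEC and PBMC co-culture stimulated with LPS is dosed and harvested at 24 h. Both increases and decreases in ELISA-measured IL-1a are scored relative to DMSO.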

[12] = BSK_LPS_PGE2: BioMAP Diversity Plus: LPS Assay for Prostaglandin E2 (PGE2) Biomarker Activity (AID 2283082); conditions: primary human HUVEC with PBMC; actives raise or lower the signal
Summary of the method: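 HUVEC plus human PBMC co-culture stimulated with LPS; secreted PGE2 quantified by ELISA 24 h after chemical dosing. Activity fitted bidirectionally against DMSO baseline; parallel SRB staining (0.1% SRB after 10% TCA fixation, 560 nm) flags overt cytotoxicity.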

[13] = read-out: Macrophage colony-stimulating factor (MCSF), CSF1 (gene 1435); assay: BSK_LPS_MCSF: BioMAP Diversity Plus: LPS Assay for Macrophage colony-stimulating factor (MCSF) Biomarker Activity (AID 2283083); conditions: primary human HUVEC with PBMC; actives raise or lower the signal
Summary of the method: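 Bidirectional fit versus DMSO of ELISA-measured M-CSF in co-cultured human umbilical vein endothelial cells and PBMC, sampled 24 h after dosing.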

[14] = read-out: Tissue Factor, F3 (gene 2152); assay: BSK_LPS_TissueFactor: BioMAP Diversity Plus: LPS Assay for Tissue Factor Biomarker Activity (AID 2283084); conditions: primary human HUVEC with PBMC; actives raise or lower the signal
Summary of the method: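 Read-out: CD142 ELISA, 24 h. System: LPS-driven human endothelial/PBMC co-culture. Analysis: up- or down-signal fitted against DMSO.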

[15] = read-out: Tumor necrosis factor (Homo sapiens) (UniProt P01375); assay: BSK_LPS_TNFa: BioMAP Diversity Plus: LPS Assay for Tumour Necrosis Factor alpha (TNFa) Biomarker Activity (AID 2283085); conditions: primary human HUVEC with PBMC; actives raise or lower the signal;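 on AC50: TNFa protein level quantified by ELISA in the co-culture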
Summary of the method: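 Human umbilical vein endothelial cells co-cultured with PBMC and stimulated with LPS. TNFa was measured by ELISA 24 h after chemical dosing, fitted bidirectionally relative to DMSO.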

[16] = read-out: Vascular cell adhesion molecule 1 (VCAM1), VCAM1 (gene 7412); assay: BSK_LPS_VCAM1: BioMAP Diversity Plus: LPS Assay for Vascular cell adhesion molecule 1 (VCAM1) Biomarker Activity (AID 2283086); conditions: primary human HUVEC with PBMC; actives raise or lower the signal
Summary of the method: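 Human umbilical vein endothelial cells co-cultured with PBMC and stimulated with LPS; VCAM-1 measured by ELISA 24 h after dosing. Bidirectional curve fitting against DMSO baseline; cytotoxicity tracked in parallel by SRB total-protein staining.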

CD38, CD38 (gene 952) = assay: BSK_SAg_CD38: BioMAP Diversity Plus: SAg Assay for CD38 Biomarker Activity (AID 2283087); conditions: primary human HUVEC with PBMC; actives raise or lower the signal
Summary of the method: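 Human HUVEC plus PBMC co-culture stimulated with superantigen; CD38 measured by ELISA 24 h after chemical dosing. Fluorescence read-out, bidirectional fit against DMSO; cytotoxicity tracked in parallel by SRB and Alamar Blue.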

CD40, CD40 (gene 958) [17] = assay: BSK_SAg_CD40: BioMAP Diversity Plus: SAg Assay for CD40 Biomarker Activity (AID 2283088); conditions: primary human HUVEC with PBMC; actives raise or lower the signal
Summary of the method: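 Endpoint derived by fitting increases or decreases versus DMSO controls. CD40 is detected by fluorescence ELISA in a human vascular co-culture of endothelium and PBMC at 24 h.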

CD69, CD69 (gene 969) = assay: BSK_SAg_CD69: BioMAP Diversity Plus: SAg Assay for CD69 Biomarker Activity (AID 2283089); conditions: primary human HUVEC with PBMC; actives raise or lower the signal;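 on AC50: cell surface CD69 protein quantified by ELISA with fluorescence detection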
Summary of the method: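 Values derive from bidirectional fitting relative to DMSO vehicle. Cells: umbilical vein endothelium plus peripheral blood mononuclear cells, treated 24 h before fluorescent ELISA for CD69.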

[18] = read-out: Monocyte Chemoattractant Protein-1 (MCP1), CCL2 (gene 6347); assay: BSK_LPS_MCP1: BioMAP Diversity Plus: LPS Assay for Monocyte Chemoattractant Protein-1 (MCP1) Biomarker Activity (AID 2283081); conditions: primary human HUVEC with PBMC; actives raise or lower the signal
Summary of the method: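 Values derive from bidirectional fitting against DMSO of ELISA-measured MCP-1 in a human primary endothelial and mononuclear cell co-culture, 24 h after chemical addition under LPS activation.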

Measured: AC50

Chain of E-selectin (Homo sapiens) (P16581 whole entry, looked up): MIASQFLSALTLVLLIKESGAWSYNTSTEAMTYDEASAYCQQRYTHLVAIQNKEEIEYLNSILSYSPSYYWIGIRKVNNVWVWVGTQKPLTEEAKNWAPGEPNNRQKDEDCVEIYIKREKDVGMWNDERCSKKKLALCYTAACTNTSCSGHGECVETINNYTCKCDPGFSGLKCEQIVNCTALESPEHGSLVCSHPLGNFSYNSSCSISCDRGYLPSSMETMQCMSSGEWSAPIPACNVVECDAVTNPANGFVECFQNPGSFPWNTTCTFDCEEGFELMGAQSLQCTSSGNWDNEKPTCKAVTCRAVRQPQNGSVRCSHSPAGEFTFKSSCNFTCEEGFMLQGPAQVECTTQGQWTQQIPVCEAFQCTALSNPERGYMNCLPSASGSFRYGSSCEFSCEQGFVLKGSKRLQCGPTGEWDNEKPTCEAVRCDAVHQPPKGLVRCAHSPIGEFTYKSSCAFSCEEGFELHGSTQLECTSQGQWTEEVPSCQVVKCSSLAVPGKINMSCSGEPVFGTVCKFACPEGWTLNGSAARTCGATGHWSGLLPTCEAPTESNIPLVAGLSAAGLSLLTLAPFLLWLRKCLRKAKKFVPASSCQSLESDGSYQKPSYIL
Chain of Tumor necrosis factor (Homo sapiens) (P01375 whole entry, looked up): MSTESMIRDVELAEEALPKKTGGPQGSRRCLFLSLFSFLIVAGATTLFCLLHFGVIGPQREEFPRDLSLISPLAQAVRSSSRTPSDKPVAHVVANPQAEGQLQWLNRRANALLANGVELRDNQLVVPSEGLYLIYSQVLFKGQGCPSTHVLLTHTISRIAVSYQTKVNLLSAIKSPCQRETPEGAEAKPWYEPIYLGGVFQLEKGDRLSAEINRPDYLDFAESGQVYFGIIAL

O=C(O)c1cccc(C[C@@H]2COc3ccc(OCc4nc5cc(F)ccc5s4)cc3[C@@H]2O)c1
not listed: [18]
inactive: all other assays above

CC(C)CCCCCCOC(=O)C1CCCCC1C(=O)OCCCCCCC(C)C (centres undefined)
not listed: [11]
inactive: all other assays above

Cc1ncc([C@@H](CCCCCCc2ccc3c(n2)NCCC3)CC(=O)O)cn1
not listed: [11]
inactive: all other assays above

OCCC(F)(F)C(F)(F)C(F)(F)C(F)(F)F
inactive: [1] | [2] | [4] | [5] | [6] | CD40, CD40 (gene 958) [7] | [8] | [9] | [10] | [18] | [12] | [13] | [14] | [15] | [16] | CD38, CD38 (gene 952) | CD40, CD40 (gene 958) [17] | CD69, CD69 (gene 969)
active: [1] 8.32 µM | CD38, CD38 (gene 952) 0.234 µM

OC(Cn1cncn1)(Cn1cncn1)c1ccc(F)cc1F
not listed: [11]
inactive: all other assays above

c1ccc(C(O[C@@H]2CCCN(CCc3ccc4c(c3)OCO4)C2)c2ccccc2)cc1
active: [2] 3.97 µM | [5] 32.2 µM | CD40, CD40 (gene 958) [7] 29.1 µM | [9] 20 µM | [10] 26.3 µM | [11] 12.5 µM | [13] 29.8 µM | CD38, CD38 (gene 952) 30.6 µM | CD40, CD40 (gene 958) [17] 30.4 µM | CD69, CD69 (gene 969) 30.3 µM
inactive: all other assays above

c1ccc2c(c1)-c1cccc3c1c-2cc1ccccc13
active: [14] 0.552 µM
not listed: [11]
inactive: all other assays above

CCCCCCCC/C=C\CCCCCCCC(=O)OC[C@@H](O)[C@H]1OC[C@H](O)[C@H]1O
not listed: [11]
inactive: all other assays above

C[C@@H](Oc1ccc(CNC(=O)c2cccnc2Oc2ccc3c(c2)OCO3)c(F)c1)C(=O)O
active: [15] 2.29 µM
not listed: [18]
inactive: all other assays above

OCCOCCOCCO
not listed: [18]
inactive: all other assays above

S=P(N1CC1)(N1CC1)N1CC1
not listed: [18]
inactive: all other assays above

CCCOc1ccc(S(=O)(=O)N2CCN(CC)CC2)cc1-c1nc2c(CC)n(Cc3ccccn3)nc2c(=O)[nH]1
active: [15] 3.63 µM
not listed: [18]
inactive: all other assays above

C=CN1CCCC1=O
inactive: all assays above

CNC(C)=O
not listed: [18]
inactive: all other assays above

Source: PubChem BioAssay (EPA / NIEHS)
